High-throughput results as filed in PubChem BioAssay.
GPR151 activ: activators of human GPR151, primary screen, cell-based, PathHunter beta-arrestin, luminescence; activation, % at 11.2 µM; AID 1508602, 2020; G-protein coupled receptor 151 (Homo sapiens), Q8TDV0; 650,000 tested, 1% active; PathHunter beta-arrestin GPR151 cells; in the data active = activation above about 4.9%;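 also: 0% = median of compound wells and 100% = cells with positive control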
Target sequence (Q8TDV0 whole entry, looked up): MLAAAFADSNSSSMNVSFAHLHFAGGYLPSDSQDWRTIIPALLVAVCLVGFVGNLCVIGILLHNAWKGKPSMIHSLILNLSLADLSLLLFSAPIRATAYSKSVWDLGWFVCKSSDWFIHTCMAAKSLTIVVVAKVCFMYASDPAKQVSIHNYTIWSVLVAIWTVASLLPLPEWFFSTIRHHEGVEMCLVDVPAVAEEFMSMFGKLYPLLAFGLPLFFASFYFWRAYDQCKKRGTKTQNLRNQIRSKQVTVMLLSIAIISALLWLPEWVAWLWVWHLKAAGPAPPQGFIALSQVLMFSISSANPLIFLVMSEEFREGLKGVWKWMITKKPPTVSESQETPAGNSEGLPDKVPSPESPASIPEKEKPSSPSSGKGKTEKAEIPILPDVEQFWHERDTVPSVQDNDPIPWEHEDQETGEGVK
TEAD-YAP inh: TEAD-YAP interaction inhibition, primary screen, TEAD-YAP interaction inhibitor project, luminescence, HEK-TIYL cells; TEAD-Gal4/YAP UAS-luciferase luminescence; inhibition, % at 9.12 µM; 640,000 tested, 1.4% active; in the data active = inhibition above about 32%;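 also: 0% = median of test compound wells and 100% = reference inhibitor wells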
FBW7 act: FBW7 E3 ligase activators, primary screen, biochemical, AlphaScreen, human; F-box/WD repeat-containing protein 7 (Homo sapiens), Q969H0; AlphaScreen FBW7–phospho-cyclin E peptide binding, activator screen; normalized activity (activation), % at 26.1 µM; 650,000 tested, 0.13% active; AID 1259310, 2017; in the data active = normalized activity above about 1.9%;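 also: purified mutant Fbw7 with reduced substrate affinity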
MITF inh: MITF inhibitors, primary screen, biochemical, AlphaScreen, human | 650,000 tested, 0.91% active | Microphthalmia-associated transcription factor (Homo sapiens), O75030 | inhibition, % at 2.6 µM | AlphaScreen MITF homodimerization, bead proximity signal | AID 1259374, 2018; in the data active = inhibition above about 50%;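 also: 0% = vehicle wells with protein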
* = called active by the depositor. This is a sample that favours compounds with a hit; in the whole collection about 3.5% have one here.

SMILES	GPR151 activ	TEAD-YAP inh	FBW7 act	MITF inh
COc1ccccc1NC(=O)C1=C(C)NC2=C(C(=O)CC(C)(C)C2)C1c1cccc(O)c1 (stereo not drawn)	-1	1	2.4*	11
Cc1ccc(S(=O)(=O)N2CCN(c3ccc(C(N)=O)cc3[N+](=O)[O-])CC2)cc1	4	37*	0	-1
COc1c([N+](=O)[O-])cc([N+](=O)[O-])cc1S(=O)C(F)(F)F (stereo not drawn)	0	-1	0	0
CCc1c(C(=O)N/N=C/c2ccc(O)cc2O)nnn1-c1nonc1N	-2	76*	0	0
C/C(CC(=O)Nc1ccccc1C)=N\NC(=O)C(=O)Nc1ccccc1C	1	-20	2.0*	-10
NC(=O)NN1C(=O)/C(=C/c2ccco2)SC1=S	0	-2	-1	69*
NC(=O)C1CCCN(Cc2ccc3c(c2)CN(Cc2ccc(-c4ccco4)cc2)CCO3)C1 (stereo not drawn)	-1	0	0	-4
O=[N+]([O-])c1ccc2nc(-c3ccc(OC(F)F)cc3)cn2c1	1	45*	0	-4
Cc1ccc(S(=O)(=O)n2c(SCc3ccccc3F)nc3ccccc32)cc1	1	-16	0	11
Cc1sc2ncnc(NCCc3ccc(S(N)(=O)=O)cc3)c2c1C	1	37*	0	-1
COC(=O)c1sccc1NC(=O)Cn1c(-c2nonc2N)nc2ccccc21	1	50*	0	-8
CCC(CC)C(=O)Nc1ccc(OC)c(NC(=O)c2ccco2)c1	-1	-8	0	6
CCCC(=O)NC(c1ccc(OC)cc1)c1ccc2cccnc2c1O (stereo not drawn)	1	72*	-2	50
ClCc1nc2cc3ccccc3cc2[nH]1	0	40*	0	-3
Cc1ccc2c(c1)C(=Nc1ccc(I)cc1)C(=O)N2	-1	-9	2.1*	21
Cc1cccc(-c2nc3s/c(=C\c4ccc(C)o4)c(=O)n3n2)c1	-1	11	0	3
C#CCOc1ccc2c(c1)c(C(=O)OCC)c(C)n2C	2	10	0	-1
O=C1/C(=C/c2ccco2)SC(=S)N1NS(=O)(=O)c1ccccc1	2	8	0	60*
C=CCNc1cc(-c2ccccn2)nc(-c2ccccn2)n1	1	50*	-1	115*
CCc1ccc(OCC(=O)N/N=C/c2cc([N+](=O)[O-])cc([N+](=O)[O-])c2O)cc1	2	-7	0	-3
COc1ccc(C=O)cc1OC(=O)c1ccccc1	1	5	0	-4
O=C(Nc1cc(C(F)(F)F)cc(Cl)n1)C1COc2ccccc2O1 (stereo not drawn)	-1	9	1.9*	13
CCCN(CCC)c1ncnc(N)c1[N+](=O)[O-]	-2	61*	0	-11
Cc1ccc(F)cc1Nc1ncnc(N)c1[N+](=O)[O-]	-1	-1	2.1*	17
COc1ccc(COC(=O)C2=C(C)NC(=O)NC2c2ccc([N+](=O)[O-])cc2)cc1 (stereo not drawn)	0	44*	0	11
SMILES	GPR151 activ	TEAD-YAP inh	FBW7 act	MITF inh
CN(C)c1ccc(CN2CCC(C(N)=O)CC2)cc1	0	-16	0	76*
Cc1ccc(C)c(S(=O)(=O)NCC(c2ccco2)S(=O)(=O)c2cccs2)c1 (stereo not drawn)	1	-2	0	-19
O=C(Nc1ccc(C(=O)N2CCCC2)cc1)c1ccc(Br)o1	-9	-23	0	-5
CCCC1=C(C(=O)OCC)C(c2cccc([N+](=O)[O-])c2)n2ncnc2N1 (stereo not drawn)	-1	33*	0	11
CCNc1cc(N2CCCC2)c2noc3c2c1C(=O)c1ccccc1-3	-1	4	0	8
CCC(=O)N1CCc2cc(S(=O)(=O)Nc3ccc(C)c(F)c3)ccc21	0	14	0	5
CC(=O)Nc1ccc(Nc2nc(Nc3ccncc3)nc3c2ncn3-c2ccccc2)cc1	-2	45*	3.4*	-14
CC(C)N(CCNC(=O)c1cccc(Oc2ccccc2)n1)C(C)C	-1	13	3.1*	-2
NC(=O)c1ccsc1NC(=O)c1ccc2c(c1)CCCC2	-10	58*	0	6
CC(C)Oc1ccccc1/C=C1\SC(N2CCOCC2)=NC1=O	1	39*	0	-1
O=C(O)CCCNC(=O)Cc1c[nH]c2ccccc12	1	-5	0	-7
CCCCCCNc1nc2c(c(=O)[nH]c(=O)n2C)n1Cc1ccc(F)cc1	1	5	0	12
COc1cc(/C=N/O)cc(Cl)c1OC	1	-9	0	-2
CCc1ccc(S(=O)(=O)Nc2cccc(N3CCCS3(=O)=O)c2)cc1	1	33*	0	15
CCOc1cc(/C=N/Nc2ccc(S(=O)(=O)O)cc2)ccc1O	0	18	0	47
COc1ccc(/C=C2/SC(=Nc3ccccc3Cl)NC2=O)cc1	1	37*	0	3
Cc1cc(C)c(S(=O)(=O)N(CCc2ccccc2)CC(=O)N2CCOCC2)c(C)c1	0	-12	0	6
COc1ccc(C(=O)Nc2nc3c(s2)CCCC3)c(OC)c1OC	-2	62*	1	8
Cc1ccc(-c2cnc3ccc(N[C@H](CO)C(C)C)nn23)cc1	2	17	0	-14
Cc1oc(-c2ccc(Cl)cc2)nc1CN1CCCC(C(=O)NCCN2CCCC2)C1 (stereo not drawn)	1	-8	0	6
CC(C)c1nc2c(-c3cn[nH]c3)cccc2c(=O)[nH]1	-1	32*	0	13
O=C(O)C(NS(=O)(=O)c1ccc([N+](=O)[O-])cc1)c1ccccc1 (stereo not drawn)	2	4	0	16
CSc1ccccc1NC(=O)C(C)N(c1cc(C)cc(C)c1)S(C)(=O)=O (stereo not drawn)	-1	1	0	-14
COc1ccc(CCNc2nc(Nc3ccc(N4CCOCC4)cc3)ncc2C)cc1	3	64*	0	20
CCCOc1ccc(C(C)=O)cc1OCCC	0	-14	0	-6
SMILES	GPR151 activ	TEAD-YAP inh	FBW7 act	MITF inh
Cc1ccc2nc(-c3cc(Cl)c(N)c(Cl)c3)sc2c1	-1	-47	0	3
COCCNc1ccc2ncc(-c3ccc4c(c3)OCO4)n2n1	2	39*	0	4
COc1ccc(N=C2O/C(=C\c3sc(=S)n(CC4CCCO4)c3O)N=C2C#N)cc1 (stereo not drawn)	-1	9	0	52*
CCC1CN(Cc2nc3ccccc3[nH]2)Cc2cc(OC)ccc2O1 (stereo not drawn)	-1	2	0	-16
CCOc1ccc(C(Nc2cc(C)ccn2)c2ccc3ccc(C)nc3c2O)cc1OCC (stereo not drawn)	0	17	0	15
Cc1ccccc1CN1CCCN(C)CC1	0	9	0	5
